The results in this text go back to PubChem BioAssay AID1403 (National Center for Advancing Translational Sciences (NCATS), 2008).

Records with an inconclusive call do not appear. Activity calls are given as the source filed them. Calls come from the whole dose curve; as a rule, active = well fitted curve in the direction sought with a large enough effect in the signal ratio; inconclusive = small, poorly fitted or top-dose-only effect, or a change in a side signal; inactive = no such curve, though single readings can be large or run the other way; the % refers to the signal ratio.

This experiment has as its target Follicle-stimulating hormone receptor (Homo sapiens) (UniProt P23945). Kind of experiment: Counterscreen for Agonists of Thyroid Stimulating Hormone Receptor: HTRF Activity in a Follicle Stimulating Hormone Receptor Cell Line. The source says:
NIH Chemical Genomics Center [NCGC] NIH Molecular Libraries Screening Centers Network [MLSCN] MLSCN Grant: 1 X01 MH080680-01 PI Name: Dr. Marvin Gershengorn, NIH NCGC Assay Overview: Confirmation of Thyroid Stimulating Hormone Receptor Agonists TSH is an alpha/beta heterodimeric glycoprotein hormone secreted from the anterior pituitary gland which belongs to the glycoprotein hormone family. The actions of TSH are mediated by a seven-transmembrane receptor, which upon TSH binding couples preferentially to the G-alpha (s) protein (Gs), resulting in activation of adenylate cyclase and increase in cyclic adenosine 3', 5' monophosphate (cAMP). The TSH receptor (THSR) is mainly expressed in thyroid follicular cells and regulates their growth and function. […] In order to confirm specificity of the compounds to the TSHR, a confirmatory assay was conducted on a similar family member, the Follicle Stimulating Hormone (FSH) receptor, transfected into a HEK 293 cell line, using an orthogonal detection technology to measure cAMP stimulation: antibody-based Homogeneous Time Resolved Fluorescence (HTRF).
NCGC Assay Protocol Summary: Homogeneous Time Resolved Fluorescence (HTRF) cAMP Assay. […] Plates were measured using the Envision plate reader (PerkinElmer, Boston, MA) with excitation at 330 nm and emissions of 615 nm and 660 nm. […]
On the technique in general: Counterscreens check selectivity or assay interference.

Take `C=CCN1C(=O)C2(C(C(=O)OC)=C(N)Oc3c2c(=O)oc2ccccc32)c2ccccc21` (configuration not stated): the call was inactive.
Turning to `CCOC(=O)C1=C(N)Oc2c(c(=O)oc3ccccc23)C12C(=O)N(C)c1ccccc12` (configuration not stated), the compound was called inactive.
